In ChEMBL document CHEMBL3988442, “University of Dundee, Small-Polar-MMV Screening Library” (2021):
In all, about 48,000 compounds went through this assay and about 13,000 (27%) showed an effect of 50% or more. The list shows a part of the results.

tested on: Wolbachia pipientis; experiment: Anti-Wolbachia Cell-Based Screen; type: functional; parameters: scale not given: in the data most compounds retested in dose-response had high values; settings: 5 µM

Compound | Percent Effect
O=C(NCCCOCC1CCCO1)c1cccnc1N1CCCC1 (stereo not given) | -6.483%
Cc1cc(F)cc(S(=O)(=O)NCCCN2CCC(O)CC2)c1 | 17.75%
Cc1cc(NC(=O)CNCc2csc(-c3ncccn3)n2)ccc1Cl | 12.11%
Cc1cn2c(n1)CCC(NC(=O)CCn1cncn1)C2 (stereo not given) | -7.204%
Cc1n[nH]c(CN2CCN(c3ncnc4scc(C)c34)CC2)c1Cl | -1.697%
COCCN(C)[C@@H]1c2ccccc2C2(CCNCC2)[C@H]1O | 2.267%
CCN(Cc1cc(Cl)ccc1OC)Cc1ncnn1CC | 0.2011%
CCNC(=O)NC(=O)CNC(C)(C)c1ccc2c(c1)OCCO2 | 126.2%
Cc1nn(C)c(C)c1CNC1CCOc2ccccc21 (stereo not given) | -9.351%
COc1cc2cc(C)c(SCCN3CCCCC3)nc2cc1OC.Cl | 107.6%
Cc1nnc(NC(=O)N2CCC(N3CCCCC3)CC2)s1 | 6.357%
C[C@H](NC(=O)OC(C)(C)C)c1nnc(S(=O)(=O)Cc2cccc(F)c2)o1 | 143.7%
CO[C@@H]1CCN(S(=O)(=O)c2cn(C)cn2)[C@H]1Cc1ccccc1 | -1.543%
CN(C)C(CNCc1nc(-c2ccsc2)no1)c1ccco1 (stereo not given) | 15.02%
CC(=O)N1CCN(c2ccc(Cl)nn2)C(=O)C1 | 106.1%
Cc1ccccc1C1CCN(C(=O)CCNS(C)(=O)=O)C1 (stereo not given) | -0.3491%
CCCC(NC(=O)c1cc(C)n(C2CC2)c1C)c1nnn[nH]1 (stereo not given) | 4.085%
Cc1cc(F)ccc1CNCc1cccc(C(=O)N2CCCC2)c1 | 100.5%
O=C(O)C(F)(F)F.O=C(c1cscn1)N1CCc2ncc(CN3CCCC3)n2CC1 | -30.66%
COc1ccnc(N2CCN(CC(=O)N3CCOCC3)CC2)n1 | 3.835%
CN1N=C(c2nc(Cc3cccc(Br)c3)no2)CCC1=O | -6.645%
CC(C)NC(=O)c1sc2ccccc2c1[C@H]1CC[C@H](CN)CC1.Cl | 141.4%
CO[C@@H]1CCC[C@@H](N(C)C(=O)c2cc(F)ccc2F)[C@H]1O | 130.1%
Cc1cnc(N2CCC3(CC2)CC(NC(=O)N(C)C)CO3)nc1 (stereo not given) | 3.12%
CC(C(=O)Nc1ccc(N2CCOCC2)nc1)n1cncn1 (stereo not given) | 104.2%

Compound | Percent Effect
CN1CCC/C1=N\S(=O)(=O)c1ccc(NC(=O)c2ccc(Cl)s2)cc1 | 40.68%
Cn1cnnc1C1CCCN(C(=O)c2cc(Cl)c(Cl)n2C)C1 (stereo not given) | 115.1%
CC(C)=CCN1CCOC(Cn2nc(C)cc2C)C1 (stereo not given) | -20.01%
COCc1ncc(-c2nccn2CCN(C)C)cn1 | 3.066%
Cc1cc(C)c(CNC(=O)NCc2nnc3n2CCC3)c(=O)[nH]1 | 8.689%
COc1ccc(CNC[C@H]2COCc3nc4cccnc4n32)cn1 | 2.273%
Cc1ccccc1NC(=O)NCC(C)(O)c1cccs1 (stereo not given) | 117.7%
CC(=O)N1Cc2cnc(C(C)(C)C)nc2C1 | -14.29%
CS(=O)(=O)NC[C@]12COC[C@H]1CN(C(=O)CCc1ccccc1)C2 | -0.4913%
COc1ccc(CN2CCN(CC3CC3)[C@@H]3CS(=O)(=O)C[C@@H]32)cc1O | 13.23%
COCC1CC2(CCN(Cc3cccnc3)CC2)CN1c1ncccn1.O=C(O)C(F)(F)F.O=C(O)C(F)(F)F.O=C(O)C(F)(F)F (stereo not given) | -11.87%
CNC(=O)C1(C)CN(c2nc(C)cc(C)n2)CCO1 (stereo not given) | 133.8%
O=S(=O)(c1cc(F)ccc1F)n1cc(Cl)cn1 | 95.85%
CCC(=O)N1CCCN(C(=O)C2SCCc3sccc32)CC1 (stereo not given) | 13.84%
CNC(=O)c1cccnc1NCc1ccc(Cn2cccn2)cc1 | -20.21%
O=C(CN1CCCCCC1)NCc1ccc2[nH]c(=O)[nH]c2c1 | 33.1%
CCOc1ccc(CN(C)C(=O)c2nc(N3CCCC3)ncc2Cl)cc1 | 16.2%
CN(C)c1cccc(C2CCCN2c2nc3c(cnn3C)c(=O)[nH]2)c1 (stereo not given) | 1.208%
CN(Cc1ncc(C(C)(C)C)o1)C1CCCN(c2cccnn2)C1 (stereo not given) | -2.807%
COc1ccccc1CC(=O)N1CCCC(n2nc(C)cc2C)C1 (stereo not given) | 7.114%
O=C(Nc1cccc(N2CCCC2)c1)C1CCCN1c1nccs1 (stereo not given) | -13.09%
COC(=O)C(C)CN(Cc1ccccc1)C(=O)CN1CCCNC1=O (stereo not given) | -9.826%
CC(=O)NCCCC(=O)N1CCC(Sc2cccc(C)c2)CC1 | 104.7%
CCOCCS(=O)(=O)Cc1ccn(-c2cccc(F)c2)n1 | -15%
CS(=O)(=O)N1CCCN(C(=O)c2ccc(Cn3ccccc3=O)o2)CC1 | 2.265%

Compound | Percent Effect
Cn1cc(-c2ccnc(NCC3CCN(Cc4ccccc4)C3)n2)cn1 (stereo not given) | 1.277%
COC(=O)CN1CCN(c2cccc(C)c2)CC1 | -56.86%
COCC(=O)N1CCc2nc(C(=O)N(C)C)sc2CC1 | -18.32%
CCc1c(C(=O)N2CCN(c3cnccn3)CC2)cnn1C(C)(C)C | 78.79%
O=C(c1cscn1)N1CCC(Cn2cc(-c3ccsc3)nn2)CC1 | 2.039%
Cc1cccc(Cn2nc(C3CCNCC3)n(-c3ccccc3)c2=O)c1 | 2.339%
CCNC(=O)C1CCCN1S(=O)(=O)c1sc(=O)[nH]c1C (stereo not given) | -8.251%
Cc1nn(C)c(N(C)C)c1CNCc1cccc(CN(C)C)c1.Cl | 9.174%
CSc1ncccc1C(=O)N1C[C@H]2CC[C@@H]1CN(CC(=O)N(C)C)C2 | -12.01%
Cn1nccc1-c1ncc2c(c1C(=O)O)CCN(Cc1cccnc1)C2.O=C(O)C(F)(F)F.O=C(O)C(F)(F)F | -4.341%
Cc1nc(CN(C)C2CCCN(c3cccnn3)C2)no1 (stereo not given) | -8.023%
Cc1nc(-c2ccccc2)c(C(=O)N2CCC3(CC(=O)NC3=O)C2)s1 (stereo not given) | -0.3979%
CCN(Cc1cccc(C(=O)Nc2cn(C)nn2)c1)[C@H]1COC[C@@H]1O | 20.02%
OCC1(O)CCN(Cc2noc(-c3ccccc3)n2)CC1 | 112.4%
O=C(O)c1cncc(Cc2cccc(F)c2)c1 | 136.9%
COC(=O)N1CCCN(Cn2nc(C)c(Br)c2C)CC1 | 92.29%
CN(C)C(C(=O)NCCS(=O)(=O)N(C)C)c1cccc(F)c1 (stereo not given) | -10.76%
CC(C)(C)c1csc(C2CCCCN2C(=O)CCn2cncn2)n1 (stereo not given) | -13.47%
COCC(=O)N1CCC2(CCc3ccc(F)cc32)CC1.Cl | -16.21%
COc1cc(OC)cc(N2CCC(NCc3ccsc3)C2=O)c1 (stereo not given) | -5.145%
CN1CCN(Cc2cnc3n2CCN(CCc2ccccc2)C3)CC1.O=C(O)C(F)(F)F.O=C(O)C(F)(F)F.O=C(O)C(F)(F)F | 127%
OC[C@@H](O)CN(CCC(F)(F)F)c1ncccn1 | -5.207%
Cc1cccnc1N1CCN(C(=O)CCc2ccccn2)CC1 | -3.662%
O=C(O)c1ccc(S(=O)(=O)Nc2ccccc2F)c(F)c1 | -2.05%
Cn1cc(CN2CCCC(c3nc(O)cc(-c4cccs4)n3)C2)cn1 (stereo not given) | 121.4%

Compound | Percent Effect
CSCCCN1CCC(c2nnc(Cn3ccnc3)n2C2CC2)CC1 | 14.62%
COc1coc(C(=O)Nc2nc(-c3cccnc3)cs2)cc1=O | 125.3%
CN(C)C(=O)CN1C(=O)[C@H]2CC[C@@H]1CN(Cc1ccccc1C#N)C2 | -21.45%
COCC(C)NS(=O)(=O)c1ccc(Br)cn1 (stereo not given) | -13.48%
Cc1cnc(NCc2ccncc2)nc1-c1cnn(C)c1 | 107.1%
Cc1nn(C)c(C)c1C(=O)N1CCN(c2ccncc2Cl)CC1 | 86.38%
CCn1ncc2c1C(COC)CN(Cc1cnn(C)c1)C2 (stereo not given) | 98.55%
COc1ccccc1CC(=O)N1CCC(NCc2cccnc2)CC1 | -3.091%
Cc1cc(C2CCCN2C(=O)NCc2cccnc2OC(C)C)on1 (stereo not given) | 10.48%
CCN(CC(=O)N(C)C)S(=O)(=O)c1cnc2c(c1)c(C)nn2C | 5.433%
CC(C)c1nnc2n1CCN(C(=O)c1ccnc(N(C)C)c1)C2 | -1.642%
CC(CC(=O)Nc1ncn(CC(=O)NCc2ccccc2)n1)C1CC1 (stereo not given) | -9.655%
Cn1cc(N)c(-c2nnc3n2CCCC3)n1 | 140.1%
O=C(c1cccc2c1OCCO2)N1CCCC1Cn1cccn1 (stereo not given) | 5.303%
O=C(NC1(c2cccc(F)c2)CCOCC1)c1ccoc1 | -9.671%
CN(C)CCN1CCCC12CCN(C(=O)c1ccoc1)CC2.O=C(O)C(F)(F)F.O=C(O)C(F)(F)F | 109.3%
CN1CCN([C@@H]2CN(C(=O)c3cc4ccc(F)cc4[nH]3)C[C@H]2O)CC1 | 68.22%
Cn1ncc(NCc2cccc(COC(C)(C)C)c2)c(Cl)c1=O | -1.578%
NC(=O)c1ccc(OCCC(=O)NC2CCc3c(F)cccc32)cc1 (stereo not given) | 19.22%
FC1(F)CCN(Cc2ccncc2)CC12CCN(c1cnccn1)C2.O=C(O)C(F)(F)F.O=C(O)C(F)(F)F.O=C(O)C(F)(F)F (stereo not given) | 91.26%
CCC(=O)N1CC[C@@H](c2ccc3ccccc3c2)[C@H](O)C1 | -8.5%
Cc1cccc(CN2CCC3(CCCN(C(=O)N4CCCC4)C3)C2=O)n1.O=C(O)C(F)(F)F (stereo not given) | -13.65%
C=C(C)COc1cccc(C(=O)N(CC)Cc2nccn2C)c1 | 0.123%
Cc1nc(CN2CC3(CCN(c4ncc(F)cn4)C3)CC2=O)cs1.O=C(O)C(F)(F)F (stereo not given) | 22.92%
CO[C@@H]1CCN(Cc2ccc(C)o2)[C@H]1Cc1ccccc1.O=C(O)C(F)(F)F | 10.3%
